A selection: hits, their analogues and other compounds. The true share with any hit is near 0.52%.
Sa growth 42C = inhibitors of Staphylococcus aureus growth at 42 °C. S. aureus RN4220 growth, OD600, 20 h; active compounds read low. 170,000 tested, 0.53% active. relative growth, % (no concentration beside the values);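 active = relative growth at most 50% at the other temperature and 20+ points below 30 °C, or under 10% at both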
S aureus helic = S. aureus DNA helicase inhibition; purified S. aureus helicase, fluorescence unwinding assay; inhibition, % (concentration not given with the values); 120,000 tested, 0.05% active; in the data active = inhibition above about 25%, passing the limit was not always enough;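 note: 0% = mean of negative control wells and 100% = mean of positive control wells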
Starred values were filed as active, the others as inactive; x = no result given.

SMILES	Sa growth 42C	S aureus helic
Cc1cc(Nc2ccccc2)n(C)n1	90	3
Cc1[nH]c2ccccc2c1C(Nc1ccccn1)c1cccs1 (centres undefined)	x	1
Clc1ccc(OCCn2ccnc2)c(Br)c1	3.1*	9
CCCCS(=O)(=O)c1oc(-c2ccc(F)cc2)nc1S(=O)(=O)c1ccccc1	1.6*	x
O=c1cc(C(F)(F)F)[nH]c2c(OC(F)(F)F)cccc12	3.4*	x
Cc1ccccc1N(CC(=O)Nc1ccccc1N1CCN(C)CC1)S(C)(=O)=O	113	1
O=c1c(=NNc2nn[nH]n2)c(=O)c2ccccc12	1.4*	11
Cc1ccc2onc(CNC(=O)N(C)C3CCCCC3)c2c1	90	-1
CCC(C)N1C(=O)S/C(=C/c2ccc(O)c(Cl)c2)C1=O (centres undefined)	-0.6*	-8
O=C(Nc1nnc(-c2ccccc2)o1)c1ccccc1	0.0*	15
O=C1NC(=O)/C(=C\c2cn(Cc3ccccc3)nc2-c2cccnc2)S1	99	-1
O=C1C(=Cc2ccc(F)cc2)C(=O)c2ccccc21	102	x
Cc1ccccc1OC(=O)c1cc(-c2ccc3c(c2)OCCO3)on1	45	x
CC(C)CN(CC(C)C)S(=O)(=O)c1ccc(C(=O)Nc2nnc(-c3ccccn3)o2)cc1	83	4
N=C(N)SCc1cn(-c2ccccc2)nc1-c1ccc(Br)cc1	1.1*	-6
CC(C)(O)C#CC(O)c1cccs1 (centres undefined)	88	2
O=C(N/N=C/CSc1nc2ccccc2o1)c1ccccc1	74	1
O=C(CSc1nc(Nc2ccccc2)nc(N2CCOCC2)n1)N1CCN(c2ccccc2)CC1	116	0
S=c1n(CN2CCCC2)nc2sc3ccccc3n12	39*	0
Nc1nonc1/C(=N/OC(=O)c1ccccc1)N1CCOCC1	106	5
CC(C)OC(=O)CSc1nnc(-c2ccccc2)n1Cc1ccco1	107	8
Cc1ccc(/C=C2\CCCC3=C2Nc2nnnn2C3c2ccc(C)cc2)cc1 (centres undefined)	0.7*	9
O=C1NCCN1C(=O)NC1CCCCC1	85	4
O=C(NCc1cccnc1)/C(=C\c1ccc(Br)cc1)S(=O)(=O)c1ccccc1	-1.3*	10
CC(=O)Nc1nonc1NC(C)=O	100	3
SMILES	Sa growth 42C	S aureus helic
CN(CC1CCCO1)S(=O)(=O)c1ccc(C(=O)Nc2ccc3c(c2)C(=O)NC3=O)cc1 (centres undefined)	96	-9
CCCCn1nnnc1COC(=O)c1cc(OC)c(OC)cc1NC(=O)c1ccco1	78	18
Cc1cc(NC(=O)c2ccccc2)nc2c1c(=O)oc1ccccc12	x	-5
Cc1cccc(C(=O)c2c(N3CCOCC3)[nH]c(=O)c3ccccc23)c1	97	6
CCCCN1COc2ccc3c4c(oc3c2C1)C(=O)c1ccccc1C4=O	13	51*
Cc1cccc(-n2nnnc2S(C)(=O)=O)c1	-0.6*	x
Cc1nc(Sc2nc3ccccc3o2)c2c3c(sc2n1)CCCC3	97	12
CCN1C(C(=O)c2ccccc2)=C(OC(=O)c2ccc(Cl)cc2)c2ccccc2S1(=O)=O	53	x
CN(C)S(=O)(=O)c1ccc(=O)n(CC(=O)NCC2COc3ccccc3O2)c1 (centres undefined)	99	-11
CC(=O)Nc1ccc(-c2nnc(-c3ccccc3)c(-c3ccccc3)n2)cc1	99	1
CC(C)(C)NC(=S)Nc1cccc(C(F)(F)F)c1	0.1*	3
O=C(Nc1ccc2ccccc2c1)c1ccco1	98	x
CCN1CCN(C(=O)NC(C(=O)N[C@@H]2C(=O)N3[C@@H]2SC(C)(C)[C@@H]3C(=O)O)c2ccccc2)C(=O)C1=O (some centres undefined)	-0.3*	x
CCN(C(=O)CSc1nnc(-c2ccccc2)c(-c2ccccc2)n1)C1CCS(=O)(=O)C1 (centres undefined)	101	-7
O=C1N(Cc2ccccc2)c2cccc3cccc(c23)N1Cc1ccccc1	113	-1
CC1=C/C(=N\NS(=O)(=O)c2ccc(C)cc2)CC1	99	-9
COc1nonc1NC(C)=O	91	4
C/C(=N\OC(=O)c1ccc(C(F)(F)F)cc1)c1ccc[nH]1	-0.3*	6
O=C(NCCN1CCOCC1)c1cccc(S(=O)(=O)Nc2ccccc2F)c1	80	-2
C=CCN1C(=O)/C(=C2\SC(N3CCCCC3)=NC2=O)c2ccccc21	96	18
Cc1nc(-c2cccs2)cs1	76	17
CN(C)c1cc(N)c2c(n1)CCC2	106	17
CCCCOc1ccc(C(=O)OCC2CCCN3CCCCC23)cc1OC (centres undefined)	43*	13
Cc1ccc(C(=O)c2ccc(N3CCOCC3)c(F)c2)cc1	101	9
CCC1(c2cccc(OC(=O)Nc3ccc(OC(F)(F)F)cc3)c2)CCCCN(C)C1=O (centres undefined)	4.2*	x
SMILES	Sa growth 42C	S aureus helic
CO[C@H]1C[C@H](O[C@H]2[C@H](C)[C@@H](OC3O[C@H](C)C[C@H](N(C)C)[C@H]3OC(C)=O)[C@@H](C)C[C@]3(CO3)C(=O)[C@H](C)[C@@H](OC(C)=O)[C@@H](C)[C@@H](C)OC(=O)[C@@H]2C)O[C@@H](C)[C@@H]1OC(C)=O (some centres undefined)	16	x
Oc1ccc(Cl)cc1Sc1cc(Cl)ccc1O	3.6*	12
CC1Cc2ccccc2N1C(=O)Cn1c(=O)oc2cc(S(=O)(=O)N3CCCC3)ccc21 (centres undefined)	99	-16
CS(=O)(=O)c1ccc([C@@H](O)[C@@H](COC(=O)CN)NC(=O)C(Cl)Cl)cc1	52	x
COC(=O)c1ccc(NC(=O)CSc2nc3cc4c(cc3cc2C#N)OCCO4)cc1	108	15
CC(C)S(=O)(=O)c1oc(-c2ccc(F)cc2)nc1S(=O)(=O)c1ccccc1	1.3*	x
CCn1c(O)c(N=NC(=O)Nc2ccc(Cl)c(Cl)c2)c2ccccc21	-0.8*	13
CCc1nnc(NC(=O)c2ccc(S(=O)(=O)N(C)c3ccccc3)cc2)o1	15	10
O=C(Cc1ccccc1F)N1CCC(c2nc3c(nnn3Cc3ccc(F)cc3)c(=O)[nH]2)CC1	68	x
O=C(COc1ncnc2ccc(Br)cc12)NCCN1C(=O)CSC1=O	108	-9
O=C(c1ccc(S(=O)(=O)Nc2ccc3c(c2)OCCO3)s1)N1CCCC1	102	21
CCc1c(C)sc2c1CCN(C(=O)Nc1cc(OC)c(OC)c(OC)c1)C2c1ccccc1 (centres undefined)	94	x
COc1cc(C=C2C(=O)NC(=O)NC2=O)cc(Br)c1OCc1c(C)no[n+]1[O-]	96	-12
Cc1cc(C(=O)COC(=O)c2ccc(S(=O)(=O)N3CCCCC3)cc2)c(C)n1CC1CCCO1 (centres undefined)	103	-10
CCN(CC(=O)NCc1ccc(F)cc1)Cn1cnc2ccccc21	104	-16
CNc1nc2ccccc2[nH]1	108	-26
COc1ccc(N2CCN(C(=O)Cn3c(Cl)nc4c3c(=O)n(C)c(=O)n4C)CC2)cc1	97	1
O=C(N[C@@H](CO)[C@H](O)c1ccc([N+](=O)[O-])cc1)C(Cl)Cl	0.2*	x
O=C(Oc1ccccc1Cl)c1cc(-c2ccc3c(c2)OCCO3)on1	-0.1*	x
Cc1n[nH]c(C)c1CCC(=O)O	108	5
COc1ccc(C(c2ccc3cccnc3c2O)N2CCOCC2)cc1 (centres undefined)	8.8*	18
CCS(=O)(=O)c1ncc(Cl)c(C(=O)Nc2c(C(=O)Nc3cccc(C)c3)oc3ccccc23)n1	116	x
CCn1cc(C(=O)O)c(=O)c2cc(F)c(N3CCN(C(=S)Nc4ccc5c(c4)OCO5)CC3)cc21	0.2*	18
NNC(=O)C(NC(=O)c1ccccc1)c1n[nH]c(=O)c2ccccc12 (centres undefined)	73	-4
Cc1ccc2cccc(OC(=O)c3ccc(Br)o3)c2n1	0.3*	-23
SMILES	Sa growth 42C	S aureus helic
Cc1n[nH]c(C)c1S(=O)(=O)N(C)C	89	-3
COc1cccc2c1C(=O)c1c(O)c3c(c(O)c1C2=O)C[C@@](O)(C(C)=O)C[C@@H]3O[C@H]1C[C@H](N)[C@H](O)[C@H](C)O1	18	x
Cc1ccc(C)n1-c1ccc(C(=O)OCc2nc3ccsc3c(=O)[nH]2)cc1	48*	1
COc1cc(C(=O)Nc2ccccc2C(=O)N2CCN(C)CC2)cc(OC)c1OC	105	8
COC1(NS(=O)(=O)c2ccc(C)cc2)C(C)=CC(=O)C=C1C	1.7*	23
COc1cccc(-c2nnc(NC(=O)c3ccc(S(=O)(=O)N(C)C)cc3)o2)c1	71	1
CCOC(=O)C(C#N)C(=O)c1ccc(N)cc1 (centres undefined)	126	13
